Laboratory results from PubChem BioAssay (Tox21).
Values joined by “and” are separate entries in the source; they are usually repeats but may differ in a detail not shown here. Equal values may be shown once. A number with no mark means an inactive call. Inconclusive results are not listed. Entries that show only a call come without a potency. Active and inactive are the calls of the source. The call rests on the fitted dose curve; in most records, active means well fitted curve in the direction sought with a large enough effect in the repeat runs; inconclusive means weak or mixed curves; inactive means no such curve, though single readings can be large; an effect the other way counts as inactive or inconclusive. Residues, ends and D or L forms follow the SMILES beside them.

Tests used:
[1] = A CellTox Green Cytotoxicity Assay to monitor cytotoxicity in HEK293 cells - 40 hour (AID 1224871); further: nearly all actives have a fitted effect of over 45% in size
Procedure, shortened: (§1)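 Read-out: fluorescence of a cell-impermeant cyanine dye staining DNA of dead cells, proportional to cytotoxicity. HEK293, 600 cells/well with reagent, compound (23 nL DMSO) added after 5 h; reads at 0, 8, 16, 24, 32, 40 h.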

[2] = qHTS RealTime-Glo MT Cell Viability Assay in HEK293 cells - 16 hour (AID 1224872); further: top concentration of the series differs between compounds; nearly all actives have a fitted effect of over 50% in size
Procedure, shortened: (§2)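 Homogeneous bioluminescent viability format in HEK293 cells (600 cells/well). Following 5 h at 37 C/5% CO2, 23 nL compound was pintooled; the signal was measured repeatedly during 40 h incubation.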

[3] = qHTS RealTime-Glo MT Cell Viability Assay in HepG2 cells - 8 hour (AID 1224873); further: nearly all actives have a fitted effect of over 55% in size
Procedure, shortened: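 HepG2 cells (600/well) mixed with RealTime-Glo MT reagent, settled 5 h at 37 C/5% CO2 before compound addition. Nonlytic NanoLuc luminescence from viable-cell prosubstrate reduction read repeatedly during 40 h treatment at 37 C.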

[4] = qHTS RealTime-Glo MT Cell Viability Assay in HEK293 cells - 40 hour (AID 1224874); conditions: RealTime-Glo luminescence; max response: stronger effect = lower value; further: nearly all actives have a fitted effect of over 50% in size
Procedure, shortened: (§3)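 Luminescence readout at each listed time point; HEK293, 600 cells/well, RealTime-Glo MT reagent added with cells; compounds pinned (23 nL in DMSO) after 5 h at 37 C; continuous culture at 37 C.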

[5] = A CellTox Green Cytotoxicity Assay to monitor cytotoxicity in HEK293 cells - 24 hour (AID 1224875); further: series mostly up to about 77 µM; nearly all actives have a fitted effect of over 45% in size
Procedure, shortened: as §1

[6] = A CellTox Green Cytotoxicity Assay to monitor cytotoxicity in HepG2 cells - 16 hour (AID 1224876); further: nearly all actives have a fitted effect of over 45% in size
Procedure, shortened: (§4)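 HepG2, 600 cells/well premixed w/ CellTox Green; 5 h settle, 37 C/5% CO2; pintool cpd add (DMSO); 37 C, 40 h; fluorescence read at 0, 8, 16, 24, 32, 40 h.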

[7] = qHTS RealTime-Glo MT Cell Viability Assay in HepG2 cells - 32 hour (AID 1224877); further: nearly all actives have a fitted effect of over 55% in size
Procedure, shortened: (§5)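 Cell number in HepG2 cultures estimated from NanoLuc luminescence generated by metabolic reduction of a prosubstrate by living cells. The homogeneous, nonlytic format allowed repeated reads at 0, 8, 16, 24, 32 and 40 h of compound exposure.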

[8] = A CellTox Green Cytotoxicity Assay to monitor cytotoxicity in HepG2 cells - 24 hour (AID 1224878); further: nearly all actives have a fitted effect of over 45% in size
Procedure, shortened: as §4

[9] = A CellTox Green Cytotoxicity Assay to monitor cytotoxicity in HepG2 cells - 40 hour (AID 1224879); further: nearly all actives have a fitted effect of over 40% in size
Procedure, shortened: as §4

[10] = qHTS RealTime-Glo MT Cell Viability Assay in HEK293 cells - 0 hour (AID 1224880); further: nearly all actives have a fitted effect of over 45% in size; further: potency means the concentration at half of the fitted maximal effect
Procedure, shortened: as §3

[11] = A CellTox Green Cytotoxicity Assay to monitor cytotoxicity in HEK293 cells - 32 hour (AID 1224881); further: nearly all actives have a fitted effect of over 40% in size
Procedure, shortened: as §1

[12] = A CellTox Green Cytotoxicity Assay to monitor cytotoxicity in HepG2 cells - 32 hour (AID 1224883); further: nearly all actives have a fitted effect of over 50% in size
Procedure, shortened: as §4

[13] = A CellTox Green Cytotoxicity Assay to monitor cytotoxicity in HEK293 cells - 8 hour (AID 1224884); further: nearly all actives have a fitted effect of over 35% in size
Procedure, shortened: as §1

[14] = qHTS RealTime-Glo MT Cell Viability Assay in HepG2 cells - 16 hour (AID 1224885); further: nearly all actives have a fitted effect of over 50% in size
Procedure, shortened: as §5

[15] = qHTS RealTime-Glo MT Cell Viability Assay in HEK293 cells - 24 hour (AID 1224886)
Procedure, shortened: as §2

[16] = qHTS RealTime-Glo MT Cell Viability Assay in HEK293 cells - 8 hour (AID 1224887)
Procedure, shortened: as §3

[17] = A CellTox Green Cytotoxicity Assay to monitor cytotoxicity in HEK293 cells - 16 hour (AID 1224888); further: nearly all actives have a fitted effect of over 35% in size
Procedure, shortened: as §1

[18] = qHTS RealTime-Glo MT Cell Viability Assay in HepG2 cells - 0 hour (AID 1224889); further: nearly all actives have a fitted effect of over 50% in size; further: potency means the concentration at half of the fitted maximal effect
Procedure, shortened: as §5

[19] = A CellTox Green Cytotoxicity Assay to monitor cytotoxicity in HepG2 cells - 0 hour (AID 1224882); further: nearly all actives have a fitted effect of over 35% in size
Procedure, shortened: as §4

Compound | Potency [1] | Potency [2] | outcome [3] | max response [4] | Potency [5] | Potency [6] | Potency [7] | Potency [8] | Potency [9] | Potency [10] | Potency [11] | Potency [12] | Potency [13] | Potency [14] | Potency [15] | Potency [16] | Potency [17] | Potency [18] | Potency [19]
O=C1NC(=O)c2ccccc21 | inactive | inactive | inactive | 3.82% and -4.14% and 5.86% | inactive | inactive | inactive | inactive | inactive | inactive | inactive | inactive | inactive | inactive | inactive | inactive | inactive | inactive | 
NC(=O)c1cnccn1 | inactive | inactive | inactive | -0.816% and 11.3% and 0.0586% | inactive | inactive | inactive | inactive | inactive | inactive | inactive | inactive | inactive | inactive | inactive | inactive | inactive | inactive | 
O=C(O)CCCCCCCC(=O)O | inactive | inactive | inactive | 2.75% and 4.95% and 3.91% | inactive | inactive | inactive | inactive | inactive | inactive | inactive | inactive | inactive | inactive | inactive | inactive | inactive | inactive | 
CC(C)(Oc1ccc(C2CC2(Cl)Cl)cc1)C(=O)O (stereo unspecified) | inactive | inactive | inactive | 2.51% and 10.4% | inactive | inactive | inactive | inactive | inactive | inactive | inactive | inactive | inactive | inactive | inactive | inactive | inactive | inactive | 
CCCC(O)C(CC)CO (stereo unspecified) | inactive | inactive | inactive | 0.318% and 1.14% and 0.567% | inactive | inactive | inactive | inactive | inactive | inactive | inactive | inactive | inactive | inactive | inactive |  | inactive | inactive | 
O=C1CN(/N=C/c2ccc([N+](=O)[O-])o2)C(=O)N1 | inactive | inactive | inactive | -21.3% and -17.7% | inactive | inactive | inactive | inactive | inactive | inactive | inactive | inactive | inactive | inactive | inactive |  | inactive | inactive | 
C/C=C/c1ccc(OC)cc1 | inactive | inactive | inactive | -0.468% [middle of 4 runs] | inactive | inactive | inactive | inactive | inactive | inactive | inactive | inactive | inactive | inactive | inactive | inactive | inactive | inactive | inactive
NC(N)=NC(=O)c1nc(Cl)c(N)nc1N | inactive | inactive | inactive | -9.86% and -7.01% and -5.97% | inactive | inactive | inactive | inactive | inactive | inactive | inactive | inactive | inactive | inactive | inactive |  | inactive | inactive | inactive
CCC1(c2ccccc2)C(=O)NCNC1=O | inactive | inactive | inactive | -6.46% and 0.966% and 0.298% | inactive | inactive | inactive | inactive | inactive | inactive | inactive | inactive | inactive | inactive | inactive |  | inactive | inactive | inactive
Nc1ccc(O)c(C(=O)O)c1 | inactive | inactive | inactive | 1.04% and -2.7% and 0.776% | inactive | inactive | inactive | inactive | inactive | inactive | inactive | inactive | inactive | inactive | inactive |  | inactive | inactive | 
O=NO | inactive | inactive | inactive | 1.94% and 6.27% and -0.835% | inactive | inactive | inactive | inactive | inactive | inactive | inactive | inactive | inactive | inactive | inactive |  | inactive | inactive | inactive
O=C(c1ccccc1)c1ccccc1 | inactive | inactive | inactive | -7.38% and -0.339% and 9.06% | inactive | inactive | inactive | inactive | inactive | inactive | inactive | inactive | inactive | inactive | inactive | inactive | inactive | inactive | 
CC(C)[C@@H]1CC[C@@H](C)C[C@H]1O | inactive | inactive | inactive | 3.82% [middle of 5 runs] | inactive | inactive | inactive | inactive | inactive | inactive | inactive | inactive | inactive | inactive | inactive | inactive | inactive | inactive | inactive
O=C(O)c1cccc([N+](=O)[O-])c1 | inactive | inactive | inactive | -2.27% and 9.34% and 3.61% | inactive | inactive | inactive | inactive | inactive | inactive | inactive | inactive | inactive | inactive | inactive |  | inactive | inactive | inactive
O=C(O)c1cc(N=Nc2ccc(S(=O)(=O)Nc3ccccn3)cc2)ccc1O | inactive | inactive | inactive | -2.85% and -13.7% and 1.5% | inactive | inactive | inactive | inactive | inactive | 12.3 µM (active) and 19.5 µM (active) and 16.9 µM (active) | inactive | inactive | inactive | inactive | inactive |  | inactive | 11 µM (active) and 21.9 µM (active) | 
O=c1cc[nH]c(=S)[nH]1 | inactive | inactive | inactive | 6.11% and 3.88% and 9.23% | inactive | inactive | inactive | inactive | inactive | inactive | inactive | inactive | inactive | inactive | inactive |  | inactive | inactive | inactive
Cc1ccccc1C(OCCN(C)C)c1ccccc1 (stereo unspecified) | inactive | inactive | inactive | -3.03% and -20.7% and -19.7% | inactive | inactive | inactive | inactive | inactive | inactive | inactive | inactive | inactive | inactive | inactive |  | inactive | inactive | 
O=C(O)CCCCC(=O)O | inactive | inactive | inactive | 4.36% and 16.9% and 2.15% | inactive | inactive | inactive | inactive | inactive | inactive | inactive | inactive | inactive | inactive | inactive |  | inactive | inactive | 
CC(=O)NS(=O)(=O)c1ccc(N)cc1 | inactive | inactive | inactive | 9.67% and 1.24% and 4.39% | inactive | inactive | inactive | inactive | inactive | inactive | inactive | inactive | inactive | inactive | inactive | inactive | inactive | inactive | 
O=C(O)/C=C\C(=O)O | inactive | inactive | inactive | 3.82% and 7.29% and 0.357% | inactive | inactive | inactive | inactive | inactive | inactive | inactive | inactive | inactive | inactive | inactive |  | inactive | inactive | 
O=S(=O)(O)NC1CCCCC1 | inactive | inactive | inactive | 10.8% and 12.2% and -1.58% | inactive | inactive | inactive | inactive | inactive | inactive | inactive | inactive | inactive | inactive | inactive |  | inactive | inactive | inactive
COC(=O)[C@H](Cc1ccccc1)NC(=O)[C@@H](N)CC(=O)O (H-Asp-Phe-OMe) | inactive | inactive | inactive | 0.561% and -0.312% and -3.38% | inactive | inactive | inactive | inactive | inactive | inactive | inactive | inactive | inactive | inactive | inactive |  | inactive | inactive | 
CCCC(CCC)C(=O)O | inactive | inactive | inactive |  | inactive | inactive | inactive | inactive | inactive | inactive | inactive | inactive | inactive | inactive | inactive |  | inactive | inactive | 
NC(N)=O | inactive | inactive | inactive | 7.94% and 4.18% and 0.0917% | inactive | inactive | inactive | inactive | inactive | inactive | inactive | inactive | inactive | inactive | inactive |  | inactive | inactive | 
CC(=O)OCC(COC(C)=O)OC(C)=O | inactive | inactive | inactive | 1.3% and 11.6% and 13.6% | inactive | inactive | inactive | inactive | inactive | inactive | inactive | inactive | inactive | inactive | inactive | inactive | inactive | inactive | 
O=C(O)CCC(=O)O | inactive | inactive | inactive | 9.17% and -2.49% and -2.75% | inactive | inactive | inactive | inactive | inactive | inactive | inactive | inactive | inactive | inactive | inactive |  | inactive | inactive | 
CC(O)CO (stereo unspecified) | inactive | inactive | inactive | -4.92% and 4.28% and 2.26% | inactive | inactive | inactive | inactive | inactive | inactive | inactive | inactive | inactive | inactive | inactive |  | inactive | inactive | inactive
